Source: PubChem
Shown are actives, neighbours in structure and some others; about 4.8% of the full set was active somewhere.
ssDAF-12 act: activates DAF-12 receptor from parasite S. stercoralis; HEK293 ssDAF-12/GRIP1 lit1-tk-luc reporter, luminescence; % of 3 µM dafachronic acid response; activation, % at 6.8 µM; hit rate 1% among 370,000;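 active = activation above the mean over all tested compounds plus 3 SD, cut at about 0.9% in these data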
SMARCA2 activ: SMARCA2 function activation, primary screen; MG213 cells, MMTV-luciferase reporter, dexamethasone, overnight; activation, % at 9.1 µM; hit rate 1% among 370,000; AID 652017; in the data active = activation above about 7.8%
DAX1 inh-1: blocks DAX1 repression of SF-1 activated StAR promoter | HEK293T StAR-luciferase reporter, SF-1/DAX-1 repression relief | hit rate 1.1% among 370,000 | inhibition, % at 6.8 µM;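 active = inhibition above the mean over all tested compounds plus 3 SD, cut at about 3.6% in these data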;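 note: higher inhibition means more luminescence from relief of DAX-1 repression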
hcDAF12 agonist: H. contortus DAF-12 activation, primary screen; activation, % at 6.8 µM; hit rate 1.4% among 370,000; HEK293 hcDAF-12 lit1-tk-luc reporter, luminescence; 0% DMSO, 100% Δ7-dafachronic acid;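 active = activation above the mean of all tested compounds plus 3 SD, cut at about 5.5% in these data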
hgDAF-12 ag: agonists of H. glycines DAF-12 nuclear receptor. HEK293 GAL4-hgDAF12 UAS-luciferase reporter, agonist luminescence; normalized to butyrate control. activation, % at 6.8 µM. hit rate 1.8% among 370,000;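 active = activation above a cutoff set at the mean of all screened compounds plus 3 SD, cut at about 10% in these data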
DAX1 inh-2: inhibits human nuclear receptor DAX1; P51843; HEK293 Gal4-DAX1 luciferase reporter, luminescence; inhibition, % at 6.75 µM; hit rate 0.99% among 340,000; AID 504766;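 active = inhibition above the mean over all tested compounds plus 3 SD, cut at about 4.2% in these data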;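 note: inhibition shows as a rise in luminescence from relieved DAX1 repression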
Target sequence (P51843 207-470 limits assumed): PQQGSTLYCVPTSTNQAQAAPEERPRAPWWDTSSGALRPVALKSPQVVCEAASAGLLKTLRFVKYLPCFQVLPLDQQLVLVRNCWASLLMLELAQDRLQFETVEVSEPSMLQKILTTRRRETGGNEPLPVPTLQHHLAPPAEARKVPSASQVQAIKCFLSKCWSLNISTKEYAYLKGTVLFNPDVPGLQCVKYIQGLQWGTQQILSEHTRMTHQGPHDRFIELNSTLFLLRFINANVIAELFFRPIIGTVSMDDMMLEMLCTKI
DAX1 inh confirm: NR0B1 (human) inhibition, confirmation. shares compounds with DAX1 inh-1. HEK293T StAR-promoter luciferase reporter, SF-1/DAX-1 repression. inhibition, % at 6.8 µM. hit rate 87% among 2,400. AID 652134;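 active = inhibition above the average of every tested compound plus 3 SD, cut at about 3.8% in these data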;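 note: active compounds raise luminescence by relieving repression of the StAR reporter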
Target sequence (P51843 whole entry, looked up): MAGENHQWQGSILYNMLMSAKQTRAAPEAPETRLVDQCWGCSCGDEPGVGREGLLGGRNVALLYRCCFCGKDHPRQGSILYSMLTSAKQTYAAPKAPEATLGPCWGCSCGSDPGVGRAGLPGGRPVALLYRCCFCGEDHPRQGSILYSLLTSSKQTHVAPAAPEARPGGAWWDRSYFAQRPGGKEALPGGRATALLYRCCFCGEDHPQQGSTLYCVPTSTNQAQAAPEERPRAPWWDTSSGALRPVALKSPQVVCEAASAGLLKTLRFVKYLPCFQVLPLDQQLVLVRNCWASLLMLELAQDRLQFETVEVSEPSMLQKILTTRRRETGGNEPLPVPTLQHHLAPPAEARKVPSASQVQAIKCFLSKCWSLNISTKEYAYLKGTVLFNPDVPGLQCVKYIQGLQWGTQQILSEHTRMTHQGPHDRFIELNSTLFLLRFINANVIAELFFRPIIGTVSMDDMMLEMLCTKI
SF1 mutant ctr: nonselective inhibitor or artifact in SF-1 mutant DAX1 counter-screen; shares compounds with DAX1 inh-1; HEK293 StAR-luciferase, SF-1 AF2 mutant, luminescence; inhibition, % at 6.8 µM; hit rate 78% among 2,400;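 active = inhibition above the mean of all tested compounds plus 3 SD, cut at about 3% in these data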
SMARCA2 act conf: confirmation of SMARCA2 (BRM) function activators; shares compounds with SMARCA2 activ; MG213 cells, MMTV-luciferase with dexamethasone, luminescence, overnight; MG213 cells expressing E1A, Rb sequestered; DMSO wells 0%, reference activator 100%; activation, % at 9.1 µM; hit rate 30% among 3,500; AID 652260;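 active = activation above its plate's cutoff, the mean activation of tested wells plus 3 SD, cut at about 7.9% in these data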
GAL4-VP16 Luc: counter-screen for SMARCA2 activators: GAL4-VP16 luciferase reporter activation. shares compounds with SMARCA2 activ. HEK293 GAL4-VP16 pG5luc reporter, luciferase luminescence; scaled: DMSO wells 0%, SAHA wells 100%. activation, % at 9.1 µM. hit rate 41% among 3,500. AID 686939;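 active = activation above the solvent-only control well mean plus 3 SD, averaged across control plates, cut at about 5.2% in these data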
LXR ag: counter-screen for hcDAF-12 agonists: agonists of human LXR-beta; shares compounds with hcDAF12 agonist; HEK293 Gal4-LXR tk-luc reporter, luminescence, 24 h; normalized: DMSO 0%, positive control 100%; activation, % at 6.8 µM; 3,400 tested, under 10 active;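 active = mean percent activation of the reporter above a cutoff set as the average over tested compounds plus their standard deviation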
hcDAF12 ag: hcDAF-12 agonism, confirmation assay. shares compounds with hcDAF12 agonist. HEK293 hcDAF-12 lit1-tk-luc reporter, luminescence; % of Δ7-dafachronic acid response. activation, % at 6.8 µM. hit rate 61% among 3,400;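 active = mean activation across triplicate tests above the threshold derived from the earlier primary screen, cut at about 5.5% in these data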
Numbers stand for hits; – = inactive; · = no result shown.

SMILES	ssDAF-12 act	SMARCA2 activ	DAX1 inh-1	hcDAF12 agonist	hgDAF-12 ag	DAX1 inh-2	DAX1 inh confirm	SF1 mutant ctr	LXR ag	hcDAF12 ag	others
N/C(=N\OC(=O)c1ccccc1Cl)c1ccccc1	3.3	–	6.1	16.6	18.3	–	19.5	11.2	–	26.1
COc1ccc(CN2CCC(CNC(=O)NC(C)C)CC2)cc1	–	–	–	–	–	·	·	·	·	·
c1ccc(-c2csc(Nc3ccc4c(c3)OCCO4)n2)cc1	3.1	–	6.9	15.0	18.6	–	19.9	7.0	–	16.3
Cc1ccnc(NC(=O)/C=C/c2ccccc2Cl)c1	1.4	–	5.3	8.9	13.2	–	8.6	4.7	–	9.3
COc1ccc(NC(=O)COc2ccc(C)cc2)c([N+](=O)[O-])c1	–	–	–	–	–	·	·	·	·	·
CCOC(=O)c1ccc2nc(NC(=O)C(C)C)sc2c1	–	10	4.6	–	13	–	–	–	·	·	SMARCA2 act conf=–;GAL4-VP16 Luc=–
COc1cccc(CNC(=O)[C@H]2CCCN2C(=O)[C@H]2CCCN2C(=O)c2ccccc2C(F)(F)F)c1	–	–	–	–	–	·	·	·	·	·
C[C@@H]1COc2cccc(N3CCCC3)c2S(=O)(=O)N1	–	–	–	–	–	·	·	·	·	·
CCCC1CCC2(CCCN2CCOC(=O)Nc2cccc(Cl)c2)CC1 (configuration not stated)	–	·	·	–	–	·	·	·	·	·
c1ccc(-c2csc(Nc3ccc4c(c3)OCO4)n2)cc1	2.6	11.3	22.5	17.2	21.3	·	14.0	7.8	–	16.7	SMARCA2 act conf=–;GAL4-VP16 Luc=9.3
O=C(COc1ccc(F)cc1Cl)Nc1nnc(-c2ccc(F)c(F)c2)o1	–	·	·	–	–	·	·	·	·	·
COc1ccccc1C(=O)NNC(=O)C(=O)NC1CCCCC1	–	–	–	–	–	–	·	·	·	·
c1ccc(Nc2nnc(-c3ccc4c(c3)OCO4)o2)cc1	1.2	–	5.1	7.7	–	·	6.6	–	–	–
COc1ccccc1-c1nnc(SCC(=O)N2CCCCC2)o1	–	–	–	–	–	–	·	·	·	·
COC(=O)C1CN(Cc2ccc(OC)cc2)CCS(=O)(=O)N1Cc1ccc(Cl)cc1 (configuration not stated)	–	–	–	–	–	·	·	·	·	·
COc1ccc(OC)c(CN2C(=O)CSCC2(C)c2nnnn2C2CCCC2)c1 (configuration not stated)	–	–	–	–	–	·	·	·	·	·
COc1ccc(C(=O)N(C)C(C)c2nccs2)cc1OC1CCN(C(C)=O)CC1 (configuration not stated)	–	–	–	–	–	–	·	·	·	·
COc1cccc(N2CCN(CC(=O)NCc3ccc(F)cc3)CC2)c1	–	–	–	–	–	·	·	·	·	·
CC(/C=N/NC(=O)c1cccs1)=C\c1ccccc1	1.4	–	7.0	6.8	16.3	–	17.9	7.8	–	7.2
Cc1ccsc1/C=N/Nc1cccc(C(=O)O)c1	–	–	10.8	10.1	16.9	–	19.4	11.3	–	19.5
COc1ccc2c(c1)N[C@@](CCN1C(=O)c3ccccc3C1=O)(c1[nH]c3ccccc3c1CCN1C(=O)c3ccccc3C1=O)C2=O	–	·	·	–	–	·	·	·	·	·
COCC1CCN(C(=O)c2cc(COc3ccc(OC)c4ccccc34)on2)C1 (configuration not stated)	–	–	5.6	8.1	11	–	5.4	5.1	–	7.7
Nc1ccccc1C=C1Cc2ccccc2C1=O	3.2	–	7.7	13.0	21.6	–	17.0	7.4	–	10.7
Cc1ccc(-c2cc(-c3ccccc3)no2)c(O)c1	3.1	–	6.8	16	11	–	14	3.7	–	19
COc1cccc(/C=C2\CC3(OC(=O)c4cccc(F)c4)CCCN2C3)c1 (configuration not stated)	–	–	–	–	–	·	·	·	·	·
SMILES	ssDAF-12 act	SMARCA2 activ	DAX1 inh-1	hcDAF12 agonist	hgDAF-12 ag	DAX1 inh-2	DAX1 inh confirm	SF1 mutant ctr	LXR ag	hcDAF12 ag	others
CC(C)NC(=O)NC(=O)COc1ccc(Br)cc1Br	–	–	6.3	7.5	11.7	–	16.6	6.7	–	6.0
Cc1cnc(NC(=O)c2sc3ccccc3c2Cl)s1	3.1	–	5.4	17.2	30.2	–	6.4	–	–	16.8
COc1ccc(NC(=O)Nc2cc(C)nn2-c2ccccc2)cc1	–	–	–	–	–	·	·	·	·	·
O=S(=O)(c1sccc1Br)n1c(CN2CCOCC2)nc2ccccc21	–	–	–	–	–	·	·	·	·	·
Clc1ccc(-c2cn3c(n2)-c2ccccc2C3)cc1Cl	2.0	–	5.9	17	20	–	9.2	6.4	–	15
Cc1ccccc1OCCCCn1cnc2ccccc21	–	–	–	–	–	–	·	·	·	·
COCCNc1ncnc2c1cnn2-c1ccc(Cl)cc1	–	8.4	4.9	6.9	11.6	–	11.0	6.4	–	–	SMARCA2 act conf=16.9;GAL4-VP16 Luc=10.2
COc1ccc(NC(=O)Nc2cc(C)ccn2)cc1	–	–	5.0	7.3	19.0	–	16.9	8.2	–	8.9
O=C(O)Cc1csc(NC(=O)c2ccco2)n1	–	–	–	–	–	–	·	·	·	·
O=C(Nc1cc(Cl)ccc1F)C1CCCN(c2nnc(-n3cccc3)s2)C1 (configuration not stated)	–	–	–	–	–	·	·	·	·	·
CC1(c2nnnn2-c2ccc3ccccc3c2)CSCC(=O)N1C1CC1 (configuration not stated)	–	–	–	–	–	·	·	·	·	·
CCOC(=O)C1=C(C(=O)OCC)C2N(Cc3ccc(Br)cc3)c3ccccc3[C@@]23C[C@@H](C(=O)OC)N(S(=O)(=O)c2ccc(C(F)(F)F)cc2)C3=N1 (some centres not stated)	–	–	–	–	–	·	·	·	·	·
Cc1ccc(C2=NN(S(C)(=O)=O)C(c3ccc4c(c3)OCO4)C2)cc1 (configuration not stated)	0.9	–	5.4	12.9	21.3	–	19.3	9.0	–	14.0
CCCc1nc2ccc(C)cn2c1Cc1ccccc1	1.3	–	4.6	7.2	–	·	–	3.8	–	7.3
